Data on seven molecules can be found in PubChem BioAssay (EPA / NIEHS).

Several values for one entry are separate records, joined by “and”; a condition that tells them apart may be missing. Equal values may be shown once. Inconclusive results are not listed. Where a structure was tested more than once in an assay, its records may differ in their call. Activity calls are given as the source filed them. Rule for the calls, unless noted: active = hit-call score of the fitted dose curve at least 0.9, where 1 is the maximum; inconclusive = response in the unintended direction; inactive = score below 0.9.

Read-out in assay [1]: UDP glucuronosyltransferase (UGT1A6), UGT1A6 (gene 54578)
The assay can be described thus: LTEA_HepaRG_UGT1A6: Life Technologies and Expression Analysis (LTEA) Assay for UDP glucuronosyltransferase (UGT1A6) using HepaRG (AID 2283539; active = hit-call score of the fitted dose curve at least 0.9, where 1 is the maximum; inactive = score below 0.9). The note with it: mRNA level, 48 h; actives raise or lower the signal. Summed up:
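Measures mRNA change in HepaRG hepatic cells exposed 48 h to chemicals (eight-point, maximum 100 uM, 0.5% DMSO vehicle) in serum-free induction medium. Expression normalized to endogenous controls; DMSO served as negative control and baseline.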

Read-out in assay [2]: X-box binding protein 1 (XBP1), XBP1 (gene 7494)
Briefly: LTEA_HepaRG_XBP1: Life Technologies and Expression Analysis (LTEA) Assay for X-box binding protein 1 (XBP1) using HepaRG (AID 2283540; active = hit-call score of the fitted dose curve at least 0.9, where 1 is the maximum; inactive = score below 0.9). The settings on record: mRNA level, 48 h; actives raise or lower the signal. The procedure, abridged:
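Eight concentrations (half-log, highest 100 uM, 0.5% DMSO) tested in duplicate on HepaRG cells over 48 h in serum-free induction medium; qRT-PCR of XBP1 normalised to ACTB, GAPDH, POLR2A.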

Assay [3] in a line: LTEA_HepaRG_LDH_cytotoxicity: Cytotoxicity Assessment in the Life Technologies and Expression Analysis (LTEA) Assay (AID 2283563).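 For AC50: LDH activity released into spent culture medium as a marker of cell death.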 Summed up: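 Spent-medium LDH after 48 h chemical exposure of HepaRG cells in serum-free induction medium; eight concentrations, half-log dilutions from 100 uM, duplicate wells, fitted upward relative to 0.5% DMSO.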
The nature of assay [4]: ATG_XTT_Cytotoxicity: Cytotoxicity Assessment in the Attagene TRANS-FACTORIAL HepG2 Assay (AID 2283584).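 For AC50: XTT signal for cell number as viability in transfected HepG2 cells; cells exposed to compound for 24 h before reading; active means loss of viability signal versus DMSO baseline.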 The procedure, abridged: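 24 h chemical exposure of reporter-transfected HepG2; XTT signal loss vs DMSO indicates cytotoxicity.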
Assay [5] can be described thus: TOX21_p53_BLA_p2_viability: Viability Assessment in the Tox21 HCT-116 p53 Agonism Beta-lactamase Assay, Phase 2 (AID 2283591).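 Note: compound exposure lasted 16 h at 37 °C; actives lower the ATP signal meaning cytotoxicity.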 The procedure, abridged:
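HCT116 p53-bla cells, 4000/well, dosed after 5 h plating (217-fold dilution of DMSO stocks) and incubated 16 h at 37C. Viability taken as cellular ATP by CellTiter-Glo luminescence after 30 min RT; signal loss marks cytotoxicity.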

The target in assay [6] is Cellular tumor antigen p53 (Homo sapiens) (UniProt P04637). The assay can be described thus: TOX21_p53_BLA_p2_ratio: Tox21 HCT-116 p53 Agonism Beta-lactamase Assay, Ratio, Phase 2 (AID 2283592). Summed up:
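Human colon HCT116 cells with an inducible p53 beta-lactamase reporter are exposed to test chemicals for 16 h at 37C. Reporter induction is read as the 460/530 nm emission ratio after CCF4-AM loading, normalized to DMSO.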

Assay [7] in a line: TOX21_p53_BLA_p3_viability: Viability Assessment in the Tox21 HCT-116 p53 Agonism Beta-lactamase Assay, Phase 3 (AID 2283593).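 Note: cells exposed to compound for 16 h before reading.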 Summed up:
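HCT116 cells, 4000/well, dosed 5 h after plating by pin transfer (217-fold dilution from DMSO stock) and incubated 16 h at 37C, 5% CO2. Viability read as ATP luminescence with CellTiter-Glo after 30 min at room temperature.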

Assay [8] addresses Cellular tumor antigen p53 (Homo sapiens) (UniProt P04637). The assay can be described thus: TOX21_p53_BLA_p3_ratio: Tox21 HCT-116 p53 Agonism Beta-lactamase Assay, Ratio, Phase 3 (AID 2283596). The procedure, abridged:
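HCT116 p53-bla cells (4000/well) given compound in DMSO (217-fold dilution) after 5 h, incubated 16 h at 37C. CCF4-AM substrate 2 h at room temperature; 460/530 nm emission ratio, gain fitted against DMSO.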

Assay [9] has the same target. The assay can be described thus: TOX21_p53_BLA_p5_ratio: Tox21 HCT-116 p53 Agonism Beta-lactamase Assay, Ratio, Phase 5 (AID 2283599). The procedure, abridged: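 HCT-116 p53-bla cells (4000/well) plated 5 h, dosed with compound (217-fold DMSO dilution) for 16 h at 37 C; CCF4-AM substrate 2 h at room temperature. Activity is the 460/530 nm emission ratio (405 nm excitation), fitted in gain-of-signal direction versus DMSO.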

A short description of assay [10]: TOX21_p53_BLA_p5_viability: Viability Assessment in the Tox21 HCT-116 p53 Agonism Beta-lactamase Assay, Phase 5 (AID 2283600). Summed up:
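Seeded cells (4000/well) settle 5 h before compound addition. Plates then incubate 16 h at 37C, receive FRET substrate for 2 h, and finally CellTiter-Glo, with luminescence measured after a 30 min room-temperature incubation.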

The target of assay [11] is Cellular tumor antigen p53 (Homo sapiens) (UniProt P04637). The assay can be described thus: TOX21_p53_BLA_p4_ratio: Tox21 HCT-116 p53 Agonism Beta-lactamase Assay, Ratio, Phase 4 (AID 2283601). Summed up:
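HCT-116 p53 beta-lactamase reporter cells (4000/well) preincubated 5 h, then compound (217-fold dilution of DMSO stock) for 16 h at 37C. CCF4-AM substrate added 2 h at room temperature; 460/530 nm emission ratio fitted upward versus DMSO.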

Assay [12] can be described thus: Tanguay_ZF_120hpf_MORT_legacy: (Legacy) Oregon State University Tanguay Lab 120 Hour Post-fertilization zebrafish Assay for Mortality (AID 2283633). The procedure, abridged:
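Single dechorionated Tropical 5D embryos were held with test chemical (0.64% DMSO final) from 6 to 120 hpf at 28C under foil. Deaths at 24 or 120 hpf were recorded as binary calls, analysed for increase over DMSO controls.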

Assay [13] can be described thus: Tanguay_ZF_120hpf_YSE_legacy: (Legacy) Oregon State University Tanguay Lab 120 Hour Post-fertilization zebrafish Assay for Yolk Sac Edema (AID 2283634).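 For AC50: actives raise the incidence of yolk sac edema above the DMSO baseline.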 Summed up: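 Single dechorionated embryos were held in sealed plates at 28C with test chemical (0.64% DMSO final) from 6 hpf until 120 hpf. Edema of the yolk sac was then recorded as a binary endpoint; non-mortality endpoints were skipped for dead embryos.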

Assay [14] is described as follows: Tanguay_ZF_120hpf_AXIS_legacy: (Legacy) Oregon State University Tanguay Lab 120 Hour Post-fertilization zebrafish Assay for Body Axis Malformation (AID 2283635).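 For AC50: potency for an increased fraction of larvae scored with body axis malformation.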 Summed up: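 Each dechorionated embryo was exposed alone from 6 hpf, with DMSO at 0.64% (vol/vol) and trimethyltin chloride 5 uM as positive control. Axis malformation was recorded at 120 hpf unless the embryo had died.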

A short description of assay [15]: Tanguay_ZF_120hpf_EYE_legacy: (Legacy) Oregon State University Tanguay Lab 120 Hour Post-fertilization zebrafish Assay for Eye Malformation (AID 2283636).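 Note: binary presence or absence of eye malformation scored by brightfield in 120 hpf larvae.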 The procedure, abridged:
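Dechorionated Tropical 5D zebrafish embryos, one per well from 6 hpf, static exposure to 120 hpf at 28C, 0.64% DMSO. Eye malformation scored present/absent by brightfield; dead embryos not scored.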

Assay [16] can be described thus: Tanguay_ZF_120hpf_PE_legacy: (Legacy) Oregon State University Tanguay Lab 120 Hour Post-fertilization zebrafish Assay for Pericardial Edema (AID 2283640).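 For AC50: potency for increased incidence of pericardial edema versus DMSO baseline.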 Summed up:
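Zebrafish larvae are exposed from early development to 120 hpf at 28C, with 0.64% DMSO final. Each surviving larva receives a yes/no pericardial edema call by brightfield imaging, analysed relative to the DMSO baseline.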

A short description of assay [17]: TOX21_p53_BLA_p4_viability: Viability Assessment in the Tox21 HCT-116 p53 Agonism Beta-lactamase Assay, Phase 4 (AID 2283597).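 Note: hits lower the luminescence signal meaning cytotoxicity.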 The procedure, abridged:
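Luminescent ATP readout (CellTiter-Glo, 30 min, room temperature) in the same wells as the p53 bla ratio. HCT116 cells were treated for 16 h at 37C with DMSO-dissolved compounds.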

Assay [18] is described as follows: Tanguay_ZF_120hpf_JAW_legacy: (Legacy) Oregon State University Tanguay Lab 120 Hour Post-fertilization zebrafish Assay for Jaw Malformation (AID 2283638).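 For AC50: active means more embryos with jaw malformation than DMSO controls.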 Summed up: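 Wild-type 5D embryos, chorion removed at 4 hpf, dosed singly from 6 hpf; 28C static, sealed, foil-covered, to 120 hpf. Endpoint: jaw defect yes/no (brightfield); mortality excludes scoring.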
Assay [19] in a line: Tanguay_ZF_120hpf_OTIC_legacy: (Legacy) Oregon State University Tanguay Lab 120 Hour Post-fertilization zebrafish Assay for Otic Vesicle Malformation (AID 2283639). The procedure, abridged: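 Tropical 5D wild-type zebrafish embryos were exposed statically in sealed, foil-covered plates at 28C until 120 hpf, with 0.64% (vol/vol) DMSO final. Otic vesicle malformation was scored present/absent by brightfield microscopy, with DMSO as baseline.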

Assay [20] is described as follows: Tanguay_ZF_120hpf_SNOU_legacy: (Legacy) Oregon State University Tanguay Lab 120 Hour Post-fertilization zebrafish Assay for Snout Malformation (AID 2283637). The procedure, abridged:
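Dechorionated tropical 5D wild-type zebrafish embryos exposed statically from 6 to 120 hpf at 28C, one per well, in 0.64% DMSO. Snout malformation scored as present/absent by brightfield at 120 hpf; dead embryos not scored.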

Usually AC50 stands for the concentration giving half of the maximal activity seen.

Sequence of Cellular tumor antigen p53 (Homo sapiens) (P04637 whole entry, looked up): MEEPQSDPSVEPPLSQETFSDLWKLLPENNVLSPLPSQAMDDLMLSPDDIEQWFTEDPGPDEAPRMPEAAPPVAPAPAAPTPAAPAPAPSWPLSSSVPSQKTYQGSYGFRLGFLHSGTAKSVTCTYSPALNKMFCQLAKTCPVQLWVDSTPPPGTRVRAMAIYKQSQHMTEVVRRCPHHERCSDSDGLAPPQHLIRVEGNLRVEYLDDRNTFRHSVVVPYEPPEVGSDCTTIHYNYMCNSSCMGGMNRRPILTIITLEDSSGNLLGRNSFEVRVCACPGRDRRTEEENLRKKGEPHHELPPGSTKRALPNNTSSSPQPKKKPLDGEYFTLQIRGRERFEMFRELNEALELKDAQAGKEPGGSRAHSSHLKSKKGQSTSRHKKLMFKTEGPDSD

Consider `CCCCCCCCCCCC(=O)OC`, for which the molecule was called inactive in assay [1], in [2], in assay [3], in [4], in assay [5] and in assay [6]. The outcome in assay [7], in assay [8], in assay [9], in assay [10], in [11] and in assay [12] was inactive. Moreover, the molecule was called inactive in assay [13], in [14], in assay [15] and in assay [16].

On to `Cc1cccc(C)c1O`, for which the result in assay [1], in assay [2], in assay [3], in assay [4], in assay [5] and in [6] was inactive. The result in assay [7], in [8], in assay [17], in assay [9], in assay [10] and in [11] was inactive. In addition, the outcome in [12], in assay [13], in assay [14], in [15], in [18] and in assay [16] was inactive.

Consider `CC(=O)C(C)=CC1C(C)=CCCC1(C)C` (stereo not given), for which the outcome in assay [1], in assay [2], in assay [3], in [4], in assay [5] and in [6] was inactive. In addition, the result in [7], in assay [8], in assay [17], in [9], in [10] and in [12] was inactive. Also, the molecule was classed as inactive in assay [14], in [15], in assay [19] and in assay [16].

As to `CCCCC(CC)COC(=O)CC(C(=O)OCC(CC)CCCC)S(=O)(=O)O` (stereo not given), the AC50 in [1] was 79.9 µM (active); in [3], 75.3 µM (active); in [4] it was 43.8 µM (active); in assay [5], 59.8 µM (active) [middle of 4 runs]; in assay [6], 77.1 µM (active) and 82.5 µM (active); in [7], 71.8 µM (active) and 65 µM (active) and 42 µM (active). Further, the AC50 in assay [8] was 85.9 µM (active) and 83.5 µM (active); in [17], 50.1 µM (active) [middle of 4 runs]; in assay [9] it was 79.2 µM (active) [middle of 4 runs]; in assay [10], 62.1 µM (active) [middle of 4 runs]; in assay [11] it was 79.2 µM (active) [middle of 4 runs]. For the same molecule, the call in assay [2], in assay [6], in [7], in [8], in [12] and in assay [13] was inactive. For the same molecule, the molecule was classed as inactive in assay [14], in assay [15], in assay [18], in assay [19] and in [16].

`O=C(O)CCCCC(=O)O`: the outcome in assay [1], in assay [2], in assay [3], in assay [4], in [5] and in [6] was inactive. Further, the molecule was classed as inactive in assay [7], in assay [8], in assay [17], in assay [9], in assay [10] and in assay [11]. Also, the molecule was classed as inactive in assay [12], in assay [13], in assay [15], in assay [20], in assay [18] and in assay [19]. Also, in assay [16], the call was inactive.

For `COc1cc(C=O)ccc1O`, the call in assay [1], in assay [2], in assay [3], in assay [4], in assay [5] and in assay [6] was inactive. Further, the molecule was classed as inactive in [7], in assay [8], in [17], in assay [9], in assay [10] and in [11]. Also, the outcome in assay [12] was inactive. Besides, the half-maximal activity concentration (AC50) in assay [13] was 43.3 µM (active); in assay [14], 49.2 µM (active); in assay [15], 60.5 µM (active); in [20] it was 36.6 µM (active); in assay [18], 35.3 µM (active); in assay [19], 59.2 µM (active). The AC50 in [16] was 37.6 µM (active).

On to `OC[C@@H](O)[C@@H](O)[C@H](O)[C@H](O)CO`, for which the molecule was called inactive in assay [1], in assay [2], in assay [3], in assay [4], in assay [5] and in assay [6]. For the same molecule, the molecule was called inactive in assay [7], in [8], in assay [9], in assay [10], in [11] and in [12]. Also, the outcome in [13], in assay [14], in [15], in [20], in assay [18] and in assay [19] was inactive. Further, in assay [16], the molecule was called inactive.
